{
  "source": "PubChem BioAssay (EPA / NIEHS)",
  "note": "Activity calls are given as the source filed them. How the source made its calls: active means hit-call score of the fitted dose curve at least 0.9, where 1 is the maximum; inactive means score below 0.9.",
  "data": [
    {"assay": "Tanguay_ZF_120hpf_MORT: Oregon State University Tanguay Lab 120 Hour Post-fertilization zebrafish Assay for Mortality (AID 2284399)", "method_in_brief": "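Dechorionated wild-type Tropical 5D zebrafish embryos, one per well from 6 hpf, static exposure to 120 hpf at 28C in sealed dark plates, 0.64% DMSO final. Mortality scored as binary by brightfield at 24 and 120 hpf.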", "values": [
      {"smiles": "CN(CCO)S(=O)(=O)C(F)(F)C(F)(F)C(F)(F)C(F)(F)C(F)(F)C(F)(F)C(F)(F)C(F)(F)F", "outcome": "inactive"},
      {"smiles": "O=P(O)(O)CCC(F)(F)C(F)(F)C(F)(F)C(F)(F)C(F)(F)C(F)(F)C(F)(F)C(F)(F)F", "outcome": "inactive"},
      {"smiles": "O=C(O)C(F)(F)OC(F)(F)C(F)(F)OC(F)(F)C(F)(F)OC(F)(F)C(F)(F)C(F)(F)C(F)(F)F", "AC50": "51.1 µM (active)"},
      {"smiles": "OCC(F)(F)C(F)(F)C(F)(F)C(F)(F)C(F)(F)C(F)(F)C(F)(F)C(F)(F)C(F)(F)C(F)(F)C(F)(F)F", "outcome": "inactive"},
      {"smiles": "C=CC(=O)OCCC(F)(F)C(F)(F)C(F)(F)C(F)(F)C(F)(F)C(F)(F)C(F)(F)C(F)(F)F", "outcome": "inactive"},
      {"smiles": "O=C(O)CCC(F)(F)C(F)(F)C(F)(F)C(F)(F)C(F)(F)F", "outcome": "inactive"},
      {"smiles": "O=C(CC(=O)C(F)(F)C(F)(F)C(F)(F)F)c1cccs1", "outcome": "inactive"},
      {"smiles": "O=P(O)(O)CCC(F)(F)C(F)(F)C(F)(F)C(F)(F)C(F)(F)C(F)(F)F", "outcome": "inactive"}
    ]},
    {"assay": "Tanguay_ZF_120hpf_EDEM: Oregon State University Tanguay Lab 120 Hour Post-fertilization zebrafish Assay for Edema Malformation (AID 2284400)", "experimental": "(§1) Tanguay_ZF_120hpf is a whole embryo, multiplexed endpoint assay using zebrafish larvae exposed for 120 hours post fertilization on a 96-well plate.Tanguay_ZF_120hpf_EDEM is one of one assay component(s) measured or calculated from the Tanguay_ZF_120hpf assay. It is designed to make measurements of zebrafish development as detected with brightfield microscopy of developing zebrafish embryos.Data from the assay component Tanguay_ZF_120hpf_EDEM was analyzed into 1 assay endpoints. This assay endpoint, Tanguay_ZF_120hpf_EDEM, was analyzed in the positive analysis fitting direction relative to DMSO as the negative control and baseline of activity. Using a type of morphology reporter, gain-of-signal activity can be used to understand changes in developmentals as they relate to the whole embryo. To generalize the intended target to other relatable targets, this assay endpoint is annotated to the zebrafish development intended target family, where the subfamily is embryonic edema.\n(§2) Zebrafish husbandry: Tropical 5D wild-type adult zebrafish were housed in at an approximate density of 1000 per 100 gallon tank at the Sinnhuber Aquatic Research Laboratory, Oregon State University, Corvallis, OR. Each tank was kept at standard laboratory conditions of 28C on a 14-h light/10-h dark photoperiod in fish water consisting of reverse osmosis water supplemented with a commercially available salt (Instant Ocean). Spawning funnels were placed into the tanks the night prior, and embryos were collected and staged. To increase bioavailability, the chorion was enzymatically removed using pronase (63.6mg/ml, >/= 3.5U/mg, Sigma-Aldrich: P5147) at 4 hours post fertilization (hpf) using a custom automated dechorionator.Chemical exposures: Six hpf dechorionated embryos were placed 1 embryo per well in a 96-well plate prefilled with 90 ul of EM using automated embryo placement systems (AEPS). Ten microliters of each row of dilution plate 2 was added to 2 exposure plates. The final DMSO concentration used was 0.64% (vol/vol). Thirty-two embryos were also exposed to 5uM trimethyltin chloride (positive control). Plates were sealed to prevent evaporation and foil covered to reduce light exposure and kept in a 28C incubator. Embryos were statically exposed until 120 hpf. At 24 hpf, embryos were assessed for photomotor response using a custom photomotor response analysis tool (PRAT) and for developmental toxicity endpoints (MO24: mortality at 24 hpf, DP: developmental progression, SM: spontaneous movement, and NC: notochord distortion). At 120 hpf, locomotor activity was measured using Viewpoint Zebralab and assessed for 13 endpoints. Zebrafish acquisition and analysis program (ZAAP), a custom program designed to inventory, acquire, and manage zebrafish data, was used to collect developmental endpoints as either present or absent (i.e., binary responses were recorded). If mortality occurred for an embryo (at either 24 or 120 hpf), the non-mortality endpoints were not measured.", "values": [
      {"smiles": "CN(CCO)S(=O)(=O)C(F)(F)C(F)(F)C(F)(F)C(F)(F)C(F)(F)C(F)(F)C(F)(F)C(F)(F)F", "AC50": "29.6 µM (active)"},
      {"smiles": "O=P(O)(O)CCC(F)(F)C(F)(F)C(F)(F)C(F)(F)C(F)(F)C(F)(F)C(F)(F)C(F)(F)F", "outcome": "inactive"},
      {"smiles": "O=C(O)C(F)(F)OC(F)(F)C(F)(F)OC(F)(F)C(F)(F)OC(F)(F)C(F)(F)C(F)(F)C(F)(F)F", "outcome": "inactive"},
      {"smiles": "OCC(F)(F)C(F)(F)C(F)(F)C(F)(F)C(F)(F)C(F)(F)C(F)(F)C(F)(F)C(F)(F)C(F)(F)C(F)(F)F", "outcome": "inactive"},
      {"smiles": "C=CC(=O)OCCC(F)(F)C(F)(F)C(F)(F)C(F)(F)C(F)(F)C(F)(F)C(F)(F)C(F)(F)F", "outcome": "inactive"},
      {"smiles": "O=C(O)CCC(F)(F)C(F)(F)C(F)(F)C(F)(F)C(F)(F)F", "outcome": "inactive"},
      {"smiles": "O=C(CC(=O)C(F)(F)C(F)(F)C(F)(F)F)c1cccs1", "AC50": "65.8 µM (active)"},
      {"smiles": "O=P(O)(O)CCC(F)(F)C(F)(F)C(F)(F)C(F)(F)C(F)(F)C(F)(F)F", "outcome": "inactive"}
    ]},
    {"assay": "Tanguay_ZF_120hpf_BRN: Oregon State University Tanguay Lab 120 Hour Post-fertilization zebrafish Assay for Brain Region Malformation (AID 2284402)", "experimental": "as §1, with “plate.Tanguay_ZF_120hpf_BRN” for “plate.Tanguay_ZF_120hpf_EDEM”, “Tanguay_ZF_120hpf_BRN” for “Tanguay_ZF_120hpf_EDEM”, “Tanguay_ZF_120hpf_BRN,” for “Tanguay_ZF_120hpf_EDEM,”, “brain morphogenesis.” for “embryonic edema.”\nas §2", "values": [
      {"smiles": "CN(CCO)S(=O)(=O)C(F)(F)C(F)(F)C(F)(F)C(F)(F)C(F)(F)C(F)(F)C(F)(F)C(F)(F)F", "outcome": "inactive"},
      {"smiles": "O=P(O)(O)CCC(F)(F)C(F)(F)C(F)(F)C(F)(F)C(F)(F)C(F)(F)C(F)(F)C(F)(F)F", "outcome": "inactive"},
      {"smiles": "O=C(O)C(F)(F)OC(F)(F)C(F)(F)OC(F)(F)C(F)(F)OC(F)(F)C(F)(F)C(F)(F)C(F)(F)F", "outcome": "inactive"},
      {"smiles": "OCC(F)(F)C(F)(F)C(F)(F)C(F)(F)C(F)(F)C(F)(F)C(F)(F)C(F)(F)C(F)(F)C(F)(F)C(F)(F)F", "outcome": "inactive"},
      {"smiles": "C=CC(=O)OCCC(F)(F)C(F)(F)C(F)(F)C(F)(F)C(F)(F)C(F)(F)C(F)(F)C(F)(F)F", "outcome": "inactive"},
      {"smiles": "O=C(O)CCC(F)(F)C(F)(F)C(F)(F)C(F)(F)C(F)(F)F", "outcome": "inactive"},
      {"smiles": "O=C(CC(=O)C(F)(F)C(F)(F)C(F)(F)F)c1cccs1", "outcome": "inactive"},
      {"smiles": "O=P(O)(O)CCC(F)(F)C(F)(F)C(F)(F)C(F)(F)C(F)(F)C(F)(F)F", "outcome": "inactive"}
    ]}
  ]
}
